Data published in PubChem BioAssay (EPA / NIEHS).
Inconclusive results are not listed. Active and inactive are the calls of the source. Rule for the calls: active = hit-call score of the fitted dose curve at least 0.9, where 1 is the maximum; inconclusive = response in the unintended direction; inactive = score below 0.9.

Assay: Tanguay_ZF_120hpf_SWIM_legacy: (Legacy) Oregon State University Tanguay Lab 120 Hour Post-fertilization zebrafish Assay for Swim Bladder Malformation (AID 2283654);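 note: swim bladder malformation in each larva scored yes or no under brightfield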
Experimental: Tanguay_ZF_120hpf_legacy is a whole embryo, multiplexed endpoint assay using zebrafish larvae exposed for 120 hours post fertilization on a 96-well plate.Tanguay_ZF_120hpf_SWIM_legacy is one of one assay component(s) measured or calculated from the Tanguay_ZF_120hpf_legacy assay. It is designed to make measurements of zebrafish development as detected with brightfield microscopy of developing zebrafish embryos.Data from the assay component Tanguay_ZF_120hpf_SWIM_legacy was analyzed into 1 assay endpoints. This assay endpoint, Tanguay_ZF_120hpf_SWIM_legacy, was analyzed in the positive analysis fitting direction relative to DMSO as the negative control and baseline of activity. Using a type of morphology reporter, gain-of-signal activity can be used to understand changes in developmentals as they relate to the whole embryo. To generalize the intended target to other relatable targets, this assay endpoint is annotated to the zebrafish development intended target family, where the subfamily is swim bladder morphogenesis.
Zebrafish husbandry: Tropical 5D wild-type adult zebrafish were housed in at an approximate density of 1000 per 100 gallon tank at the Sinnhuber Aquatic Research Laboratory, Oregon State University, Corvallis, OR. Each tank was kept at standard laboratory conditions of 28C on a 14-h light/10-h dark photoperiod in fish water consisting of reverse osmosis water supplemented with a commercially available salt (Instant Ocean). Spawning funnels were placed into the tanks the night prior, and embryos were collected and staged. To increase bioavailability, the chorion was enzymatically removed using pronase (63.6mg/ml, >/= 3.5U/mg, Sigma-Aldrich: P5147) at 4 hours post fertilization (hpf) using a custom automated dechorionator.Chemical exposures: Six hpf dechorionated embryos were placed 1 embryo per well in a 96-well plate prefilled with 90 ul of EM using automated embryo placement systems (AEPS). Ten microliters of each row of dilution plate 2 was added to 2 exposure plates. The final DMSO concentration used was 0.64% (vol/vol). Thirty-two embryos were also exposed to 5uM trimethyltin chloride (positive control). Plates were sealed to prevent evaporation and foil covered to reduce light exposure and kept in a 28C incubator. Embryos were statically exposed until 120 hpf. At 24 hpf, embryos were assessed for photomotor response using a custom photomotor response analysis tool (PRAT) and for developmental toxicity endpoints (MO24: mortality at 24 hpf, DP: developmental progression, SM: spontaneous movement, and NC: notochord distortion). At 120 hpf, locomotor activity was measured using Viewpoint Zebralab and assessed for 18 endpoints. Zebrafish acquisition and analysis program (ZAAP), a custom program designed to inventory, acquire, and manage zebrafish data, was used to collect developmental endpoints as either present or absent (i.e., binary responses were recorded). If mortality occurred for an embryo (at either 24 or 120 hpf), the non-mortality endpoints were not measured.

Compound	outcome	AC50
Cc1ccccc1O	inactive	–
Cc1ccccc1[N+](=O)[O-]	inactive	–
c1ccc(-c2ccccc2)cc1	inactive	–
c1cc2ccc3cccc4ccc(c1)c2c34	inactive	–
Cc1cc(-c2ccc(N)c(C)c2)ccc1N	inactive	–
CCC(C)(CC)c1cc(NC(=O)c2c(OC)cccc2OC)on1	inactive	–
CC(C)(c1ccccc1)c1ccc(O)cc1	inactive	–
O=C(O)C(F)(F)C(F)(F)C(F)(F)C(F)(F)C(F)(F)F	inactive	–
CO/C=C(/C(=O)OC)c1ccccc1COc1cccc(C(F)(F)F)n1	–	14.5 µM (active)
CCC(C)c1cc([N+](=O)[O-])cc([N+](=O)[O-])c1O (stereo not given)	inactive	–
Oc1c(Cl)c(Cl)c(Cl)c(Cl)c1Cl	inactive	–
CCCCCCCCOC(=O)c1ccccc1C(=O)OCCCCCCCC	inactive	–
CCCCCCCCCC[N+](C)(C)CCCCCCCCCC	inactive	–
O=S(=O)(O)C(F)(F)C(F)(F)C(F)(F)C(F)(F)F	inactive	–
N#Cc1ccc(N(CC(N)=O)CC(F)(F)F)cc1C(F)(F)F	inactive	–
O=NN(c1ccccc1)c1ccccc1	inactive	–
Oc1ccc(C(c2ccc(O)cc2)(C(F)(F)F)C(F)(F)F)cc1	inactive	–
O=C(NC(=O)c1cc(F)c(F)cc1Cl)Nc1cc(F)ccc1N1CCC(C(=O)O)CC1	inactive	–
O=C(O)C(F)(F)C(F)(F)C(F)(F)C(F)(F)C(F)(F)C(F)(F)C(F)(F)C(F)(F)F	inactive	–
COc1ccc(O)c(C(C)(C)C)c1	inactive	–

Compound	outcome	AC50
Nn1cnnc1	inactive	–
CC#Cc1cc(C)nc(Nc2ccccc2)n1	inactive	–
CCOCCOC(C)=O	inactive	–
CCCCCCCCCc1ccc(O)cc1	inactive	–
O=S(=O)(O)C(F)(F)C(F)(F)C(F)(F)C(F)(F)C(F)(F)C(F)(F)F	inactive	–
O=C(N[C@H]1CN2CCC1CC2)c1cc2ccoc2cn1	inactive	–
CCSC(=O)N(CC)C1CCCCC1	inactive	–
ClC(Cl)=C(c1ccc(Cl)cc1)c1ccc(Cl)cc1	inactive	–
CC(C)(O)C(=O)Nc1ccc([N+](=O)[O-])c(C(F)(F)F)c1	inactive	–
Cc1ccccc1CO[C@@H]1C[C@@]2(C(C)C)CC[C@]1(C)O2	inactive	–
CC(C)C(=O)OCC(C)(C)C(OC(=O)C(C)C)C(C)C (stereo not given)	inactive	–
C=CC(N)=O	inactive	–
Cc1ccc(O)c(C)c1	inactive	–
C[C@]12CCC(=O)C=C1CC[C@@H]1[C@@H]2CC[C@@]2(C)[C@H]1CC[C@]2(C)O	inactive	–
CCCN(CCC)N=O	inactive	–
CCOC(=O)C(O)(c1ccc(Cl)cc1)c1ccc(Cl)cc1	inactive	–
ClC1=C(Cl)[C@]2(Cl)[C@@H]3[C@H]4C[C@H]([C@@H]5O[C@H]45)[C@@H]3[C@@]1(Cl)C2(Cl)Cl	inactive	–
Oc1ccc(Cl)cc1Cl	inactive	–
O=C(O)C(F)(F)C(F)(F)C(F)(F)C(F)(F)C(F)(F)C(F)(F)C(F)(F)C(F)(F)C(F)(F)F	inactive	–
Nc1ccc(-c2ccc(N)cc2)cc1	inactive	–
